Compounds without any hit were thinned out: in the full panel of roughly 83,000, 20% have a hit.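 The test compound was applied at a single concentration to cells in 96-well plates for 48 hours, and percent growth was recorded.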 Active and inactive are the calls of the source. How the source made its calls: active means growth percent below 10; inactive means the rest.
Tests used:
Experiment in all cases: NCI-60 one-dose screen, 48 h (100 = growth as untreated, 0 = no growth, -100 = all killed)
Conditions in all cases: 10 µM unless noted
SK-MEL-2 melanoma = tested on: SK-MEL-2 melanoma
EKVX NSCLC = tested on: EKVX NSCLC
SN12C renal = tested on: SN12C renal
UO-31 renal = tested on: UO-31 renal
TK-10 renal = tested on: TK-10 renal
ACHN renal = tested on: ACHN renal
CAKI-1 renal = tested on: CAKI-1 renal
A498 renal = tested on: A498 renal
CCRF-CEM leukemia = tested on: CCRF-CEM leukemia
MOLT-4 leukemia = tested on: MOLT-4 leukemia
SR leukemia = tested on: SR leukemia
OVCAR-4 ovarian = tested on: OVCAR-4 ovarian
SK-OV-3 ovarian = tested on: SK-OV-3 ovarian
IGROV1 ovarian = tested on: IGROV1 ovarian
OVCAR-3 ovarian = tested on: OVCAR-3 ovarian
HS 578T breast = tested on: HS 578T breast
NCI/ADR-RES ovarian = tested on: NCI/ADR-RES ovarian
OVCAR-8 ovarian = tested on: OVCAR-8 ovarian
OVCAR-5 ovarian = tested on: OVCAR-5 ovarian
RPMI-8226 leukemia = tested on: RPMI-8226 leukemia

Measured: growth

CS(=O)(=O)N(c1cc(-c2ccc3ncnc(Nc4ccc(F)c(Cl)c4)c3c2)cnc1Cl)S(C)(=O)=O
active: A498 renal -30.8% | MOLT-4 leukemia 6.91% | IGROV1 ovarian -22.3% | HS 578T breast -1.88%
inactive: SK-MEL-2 melanoma 27.3% | EKVX NSCLC 26.3% | SN12C renal 31.6% | UO-31 renal 17.1% | TK-10 renal 19% | ACHN renal 35.5% | CAKI-1 renal 31.9% | CCRF-CEM leukemia 18.4% | SR leukemia 47.5% | OVCAR-4 ovarian 65.7% | SK-OV-3 ovarian 14.6% | OVCAR-3 ovarian 36.1% | NCI/ADR-RES ovarian 69%

Cc1cccc2c3c(sc12)C(c1ccc(Cl)cc1)C(C#N)=C(/N=C/c1ccc(Cl)cc1)O3 (configuration not stated)
inactive: SK-MEL-2 melanoma 43% | EKVX NSCLC 46.5% | SN12C renal 27.3% | UO-31 renal 37.9% | TK-10 renal 74.8% | ACHN renal 25.9% | MOLT-4 leukemia 14.2% | SR leukemia 24.1% | OVCAR-8 ovarian 25% | OVCAR-5 ovarian 24.6% | OVCAR-4 ovarian 52.9% | SK-OV-3 ovarian 59% | HS 578T breast 14.3%
active: CAKI-1 renal 5.67% | A498 renal -4.07% | CCRF-CEM leukemia 5.88% | OVCAR-3 ovarian -2.5% | NCI/ADR-RES ovarian 9.29%

Cc1ccc(NC2=C(Cl)C(=O)c3nc(C)ccc3C2=O)cc1
inactive: EKVX NSCLC 58.6% | TK-10 renal 130% | A498 renal 91% | SR leukemia 21.8% | SK-OV-3 ovarian 88.7% | HS 578T breast 27.9% | NCI/ADR-RES ovarian 30.6%
active: SK-MEL-2 melanoma -23.8% | SN12C renal -70.4% | UO-31 renal -80.6% | ACHN renal -98.1% | CAKI-1 renal -72% | CCRF-CEM leukemia 0.58% | MOLT-4 leukemia -13.5% | OVCAR-8 ovarian -49.4% | OVCAR-4 ovarian -97.9% | IGROV1 ovarian -75.5% | OVCAR-3 ovarian -76.7%

Cc1ccc2sc3c(NCCCN)nc4ccccc4c3c(=O)c2c1
active: CAKI-1 renal -6.43% | CCRF-CEM leukemia 5.2% | MOLT-4 leukemia -30.6% | SR leukemia -31.8%
inactive: SK-MEL-2 melanoma 107% | EKVX NSCLC 82.7% | SN12C renal 69.2% | UO-31 renal 47.1% | TK-10 renal 85.2% | ACHN renal 20.6% | A498 renal 44.6% | OVCAR-8 ovarian 38.3% | OVCAR-4 ovarian 28% | SK-OV-3 ovarian 90.2% | IGROV1 ovarian 65.7% | HS 578T breast 59.8% | NCI/ADR-RES ovarian 39.4%

Cc1cccc2c1S/C(=C/c1ccc([N+](=O)[O-])cc1)C2=O
inactive: SK-MEL-2 melanoma 103% | EKVX NSCLC 103% | SN12C renal 98.8% | UO-31 renal 80.4% | TK-10 renal 166% | ACHN renal 102% | CAKI-1 renal 90.6% | A498 renal 59.8% | CCRF-CEM leukemia 101% | MOLT-4 leukemia 94.5% | SR leukemia 86.8% | OVCAR-5 ovarian 41.3% | OVCAR-4 ovarian 112% | SK-OV-3 ovarian 88.2% | IGROV1 ovarian 82.7% | OVCAR-3 ovarian 105% | HS 578T breast 99.7% | NCI/ADR-RES ovarian 110%

COc1ccc(/C=N/Nc2cc(=O)[nH]c3ccc(Cl)cc23)cc1
inactive: SK-MEL-2 melanoma 48.8% | EKVX NSCLC 63.8% | SN12C renal 62.3% | UO-31 renal 94.7% | TK-10 renal 12.5% | ACHN renal 72.7% | CAKI-1 renal 86.2% | A498 renal 80.7% | CCRF-CEM leukemia 38.2% | MOLT-4 leukemia 30.4% | RPMI-8226 leukemia 36.6% | OVCAR-8 ovarian 69.1% | OVCAR-5 ovarian 95.1% | OVCAR-4 ovarian 43.1% | SK-OV-3 ovarian 95.2% | IGROV1 ovarian 75.7% | OVCAR-3 ovarian 11.8% | HS 578T breast 91.7% | NCI/ADR-RES ovarian 78%

COc1ccc2c(c1)/C(=C/c1sc(=S)n(Cc3ccco3)c1O)C=N2
inactive: SK-MEL-2 melanoma 27% | EKVX NSCLC 60.2% | SN12C renal 32.7% | UO-31 renal 58.6% | TK-10 renal 77.6% | ACHN renal 40.6% | CAKI-1 renal 39.3% | CCRF-CEM leukemia 18.3% | MOLT-4 leukemia 29.2% | RPMI-8226 leukemia 18.5% | OVCAR-8 ovarian 40.7% | OVCAR-5 ovarian 76.8% | OVCAR-4 ovarian 73.7% | SK-OV-3 ovarian 68.6% | IGROV1 ovarian 47.8% | OVCAR-3 ovarian 22.9% | HS 578T breast 20.4% | NCI/ADR-RES ovarian 13.3%
active: A498 renal -9.18%

O=C(O)C(c1ccccc1)N1C(=O)CSC1=S (configuration not stated)
inactive: SK-MEL-2 melanoma 102% | EKVX NSCLC 98% | SN12C renal 97% | UO-31 renal 94.3% | TK-10 renal 95.7% | ACHN renal 102% | CAKI-1 renal 89.3% | A498 renal 83.9% | CCRF-CEM leukemia 105% | MOLT-4 leukemia 99.9% | RPMI-8226 leukemia 114% | OVCAR-8 ovarian 101% | OVCAR-5 ovarian 101% | OVCAR-4 ovarian 109% | SK-OV-3 ovarian 101% | IGROV1 ovarian 107% | OVCAR-3 ovarian 106% | HS 578T breast 100%

OC(COc1ccccc1)CN1CCN(c2ccc(Cl)cc2)CC1 (configuration not stated)
active: CCRF-CEM leukemia -5.19%
inactive: SK-MEL-2 melanoma 104% | EKVX NSCLC 109% | SN12C renal 97.2% | UO-31 renal 78.8% | TK-10 renal 105% | ACHN renal 107% | CAKI-1 renal 94.7% | A498 renal 104% | MOLT-4 leukemia 93.1% | RPMI-8226 leukemia 95.1% | OVCAR-8 ovarian 93.9% | OVCAR-5 ovarian 111% | OVCAR-4 ovarian 97.6% | SK-OV-3 ovarian 102% | IGROV1 ovarian 124% | OVCAR-3 ovarian 100% | HS 578T breast 100% | NCI/ADR-RES ovarian 101%

CCN1C(=O)N(CC)C2Nn3c(s/c(=C4\C(=O)N(CC(C)C)c5ccccc54)c3=O)=NC21 (configuration not stated)
active: A498 renal -6.38%
inactive: SK-MEL-2 melanoma 66.4% | EKVX NSCLC 63.8% | SN12C renal 48.9% | UO-31 renal 49.8% | TK-10 renal 13.1% | ACHN renal 52.5% | CAKI-1 renal 34.1% | CCRF-CEM leukemia 42.6% | MOLT-4 leukemia 48.7% | RPMI-8226 leukemia 50.6% | OVCAR-8 ovarian 44.7% | OVCAR-5 ovarian 52.5% | OVCAR-4 ovarian 56.5% | SK-OV-3 ovarian 56.2% | IGROV1 ovarian 47.9% | OVCAR-3 ovarian 21.5% | HS 578T breast 40.5% | NCI/ADR-RES ovarian 11.3%
